The record followed here is PubChem BioAssay (NCATS).

The nature of assay [1]: Cell Viability - Jurkat (AID 426;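 active means dose-dependent loss of cell ATP signal giving a full or clear fitted curve, ranked by lower potency value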;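 further: potency means the concentration at half of the fitted maximal effect; cells exposed to compound for 40 hours at 37 °C before ATP read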). The note with it: qHTS. The gist of the method:
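Cytotoxicity taken as drop in cellular ATP (CellTiter-Glo luminescence, 20 min room temperature) after 40 hr, 37C treatment of 5000 Jurkat Clone E6-1 cells per well; concentration-response fitted with Hill equation for AC50.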
On the technique in general: Quantitative high-throughput screening tests each substance at several concentrations.

Assay [2] can be described thus: Cell Viability - HUV-EC-C (AID 542).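 Further: cells exposed to compound for 40 hours; nearly all actives have a fitted effect of over 35% in size.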 Further: potency means the concentration at half of the fitted maximal effect. To be noted: HUV-EC-C endothelial cell viability, qHTS; series mostly up to 92.2 µM. The gist of the method: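 CellTiter-Glo luminescence measured ATP loss in HUV-EC-C cells (1000/well) after 40 hr compound exposure at 37 °C, in complete culture medium. Concentration-response data were Hill-fitted to give AC50.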
The nature of assay [3]: Cell Viability - H-4-II-E (AID 543).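 Further: cells exposed to compound for 40 hours; nearly all actives have a fitted effect of over 35% in size.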 Further: potency means the concentration at half of the fitted maximal effect. To be noted: H-4-II-E rat hepatoma viability; series mostly up to 92.2 µM. The gist of the method: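 CellTiter-Glo luminescence (intracellular ATP) measured after 40 h compound exposure at 37 °C in H-4-II-E rat hepatoma cells seeded at 1500/well. Values are AC50s fitted with the standard Hill equation.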
Assay [4] can be described thus: Cell Viability - SH-SY5Y (AID 544).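 Further: cells exposed to compound for 40 hours; nearly all actives have a fitted effect of over 55% in size.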 Further: potency means the concentration at half of the fitted maximal effect. To be noted: SH-SY5Y neuroblastoma cell viability; viability change, negative = cytotoxic: at 92.2 µM (top of the series). The gist of the method:
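Cytotoxicity measured via ATP-dependent luciferase luminescence (CellTiter-Glo) following 40 h, 37 °C exposure of 1500 SH-SY5Y cells per well. Concentration-response data were fitted with the standard Hill equation to give AC50.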

Assay [5] is described as follows: Cellular Toxicity (caspase-3) BJ (AID 658). The note with it: BJ fibroblasts, luminescence, normalized: DMSO 0%, staurosporine 100%; series mostly up to 91.7 µM. In outline: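 Caspase-Glo 3/7 luminescence, read 1 hr after reagent at room temperature, in normal BJ fibroblasts exposed 16 hours at 37 °C. AC50 values from Hill-equation concentration-response, scaled between DMSO basal and 10 uM staurosporine as 100%.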

A short description of assay [6]: Cellular Toxicity (caspase-3) Mesangial (AID 660).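 Further: combined caspase 3 and 7 activity read by Caspase-Glo luminescence; cells exposed to compound for 16 h before the caspase read.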 To be noted: mesangial cells; Potency: caspase-3 activation; series mostly up to 91.7 µM. In outline:
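Caspase 3/7 activation measured by Caspase-Glo 3/7 luminescence (20 min, room temperature) following 16 h exposure of mesangial cells (1000/well); AC50 from Hill-equation fit, normalized to DMSO and 100 uM tamoxifen.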

Assay [7] can be described thus: Cellular Toxicity (caspase-3) Hek293 (AID 664).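 Further: cells exposed to compound for 16 h at 37 °C before readout.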 To be noted: HEK293 caspase-3 activation, DMSO = 0%, 100 µM tamoxifen = 100%; at 92.2 µM (top of the series). The gist of the method: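 Concentration-response qHTS: caspase 3/7 activation measured by luminescent aminoluciferin substrate cleavage after 16 h compound exposure of Hek 293 cells. AC50 from Hill equation, with DMSO as basal and 100 uM tamoxifen as 100%.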

Assay [8] can be described thus: Cell Viability - LYMP2-001 (AID 921). Further: nearly all actives have a fitted effect of over 70% in size. Further: potency means the concentration at half of the fitted maximal effect. To be noted: LYMP2-001 lymphoblastoid cell viability; series mostly up to 92.2 µM. In outline: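 qHTS, 1536-well; lymphoblastoid cells, 24 hr compound, 37 C; ATP by CellTiter-Glo, 30 min RT; luminescence; Hill-fit AC50.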
Assay [9] can be described thus: Cell Viability - LYMP1-002 - Assay at 16 hr (AID 948). Further: potency means the concentration at half of the fitted maximal effect. To be noted: LYMP1-002 lymphoblastoid cell viability; series mostly up to 92.2 µM. The gist of the method: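 Acute cytotoxicity is scored as a concentration-dependent fall in intracellular ATP in a human lymphoblastoid line (LYMP1-002) after 16 hr compound exposure at 37 C, measured by luciferase luminescence.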

The nature of assay [10]: Cell Viability - LYMP1-003 - Assay at 24 hr (AID 963). Further: potency means the concentration at half of the fitted maximal effect.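 On viability change, negative = cytotoxic: plate controls were DMSO only for no effect and tetraoctylammonium bromide positive control for full effect.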 To be noted: LYMP1-003 lymphoblastoid cell viability; series mostly up to 92.2 µM. The gist of the method: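 Concentration-response qHTS: ATP loss measured by CellTiter-Glo luminescence after 24 h compound exposure at 37 C. Cells were LYMP1-003 human lymphoblastoid, 2500 per well. AC50 derived via standard Hill equation modeling.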

Assay [11] can be described thus: Cell Viability - LYMP1-003 - Assay at 40 hr (AID 964). Further: nearly all actives have a fitted effect of over 60% in size. Further: potency means the concentration at half of the fitted maximal effect. To be noted: LYMP1-003 lymphoblastoid viability; series mostly up to 92.2 µM. The gist of the method: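 Viability is taken as cellular ATP, read by CellTiter-Glo luminescence after 40 h of compound exposure at 37 C. Cells: human lymphoblastoid line LYMP1-003 at 2500/well; AC50 values derived by Hill-equation fitting of concentration-response data.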

Assay [12] in a line: Cell Viability - LYMP2-003 (AID 965).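 Further: cells exposed to compounds for 24 h before reading; nearly all actives have a fitted effect of over 50% in size.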 Further: potency means the concentration at half of the fitted maximal effect. To be noted: LYMP2-003 lymphoblastoid cell viability; series mostly up to 92.2 µM. In outline:
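Acute cytotoxicity is scored as a concentration-dependent drop in intracellular ATP, measured by luciferase luminescence in human lymphoblastoid cells treated for 24 hours at 37 C. AC50 values derive from Hill-equation modelling.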

Assay [13] is described as follows: Cell Viability - LYMP2-005 (AID 967). Further: potency means the concentration at half of the fitted maximal effect. The note with it: LYMP2-005 lymphoblastoid cell viability; series mostly up to 92.2 µM. The gist of the method:
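qHTS viability screen in LYMP2-005 cells: 24 h at 37 C with compound, ATP luminescence via CellTiter-Glo, AC50 from Hill curves.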

The nature of assay [14]: Cell Viability - LYMP2-011 (AID 969). Further: nearly all actives have a fitted effect of over 60% in size. Further: potency means the concentration at half of the fitted maximal effect.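 On viability change, negative = cytotoxic: 0% = DMSO only and full inhibition = 92 µM tetraoctylammonium bromide.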 The note with it: LYMP2-011 lymphoblastoid cells viability; series mostly up to 92.2 µM. The gist of the method: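 Cytotoxicity qHTS with ATP content as read-out: lymphoblastoid cells (2500/well) exposed to compound for 24 h at 37 C, then luciferase luminescence measured. Concentration-response data fitted with the standard Hill equation to give AC50.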

The nature of assay [15]: Cell Viability - LYMP2-015 (AID 971). Further: nearly all actives have a fitted effect of over 55% in size. Further: potency means the concentration at half of the fitted maximal effect. The note with it: LYMP2-015 lymphoblastoid cell viability; series mostly up to 92.2 µM. The gist of the method: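 Cytotoxicity readout: decrease in intracellular ATP (CellTiter-Glo luminescence) in 2500 LYMP2-015 lymphoblastoid cells/well after 24 h compound exposure at 37 C. Concentration-response data fitted with the standard Hill equation to give AC50.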

Assay [16] in a line: Cell Viability - LYMP2-019 (AID 973). Further: nearly all actives have a fitted effect of over 55% in size. Further: potency means the concentration at half of the fitted maximal effect. The note with it: LYMP2-019 lymphoblastoid cell line viability; series mostly up to 92.2 µM. In outline: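 AC50 values come from Hill-equation fits of luminescent intracellular ATP (CellTiter-Glo, 30 min, room temperature) following 24 h compound exposure at 37 C. Cells: LYMP2-019 lymphoblastoid line, 2500 per well, in complete culture medium.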

The nature of assay [17]: Cell Viability - LYMP2-023 (AID 975). Further: nearly all actives have a fitted effect of over 55% in size. Further: potency means the concentration at half of the fitted maximal effect. To be noted: LYMP2-023 lymphoblastoid cell viability; series mostly up to 92.2 µM. In outline: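 Intracellular ATP, read by CellTiter-Glo luminescence, reports viability after 24 hr compound exposure at 37 C. 2500 lymphoblastoid cells/well (LYMP2-023) seeded 5 hr beforehand; Hill fits give AC50; positive control tetraoctylammonium bromide.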

A short description of assay [18]: Cell Viability - LYMP2-016 (AID 984). Further: nearly all actives have a fitted effect of over 55% in size. Further: potency means the concentration at half of the fitted maximal effect. The note with it: LYMP2-016 lymphoblastoid cell viability, qHTS; series mostly up to 92.2 µM. In outline: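 Acute toxicity in a Coriell human lymphoblastoid line is scored as loss of intracellular ATP over 24 h of treatment in complete medium. CellTiter-Glo signal is fitted across concentrations with the Hill equation to give AC50.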

Assay [19] is described as follows: Cell Viability - LYMP2-018 (AID 985). Further: nearly all actives have a fitted effect of over 50% in size. Further: potency means the concentration at half of the fitted maximal effect. To be noted: LYMP2-018 lymphoblastoid cells, viability (qHTS); series mostly up to 92.2 µM. The gist of the method:
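Viability read as CellTiter-Glo luminescence (cellular ATP) after 24 hr compound exposure at 37 C of 2500 LYMP2-018 lymphoblastoid cells/well, pre-plated 5 hr. Hill-equation modelling gave AC50.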

Assay [20] can be described thus: qHTS assay for cell viability of the p53RE-bla HCT-116 cell line (AID 743292). Further: nearly all actives have a fitted effect of over 55% in size. Further: potency means the concentration at half of the fitted maximal effect. The note with it: p53RE-bla HCT-116 viability, ATP luminescence, 16 h; series mostly up to 95 µM. The gist of the method:
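CellSensor p53RE-bla HCT-116 cells, 4,000/well, preincubated 5 h at 37 C, then exposed to compounds in DMSO for 16 h at 37 C. Viability read as CellTiter-Glo luminescence (intracellular ATP) after 30 min at room temperature.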

Unmarked numbers belong to inactive results. Records with an inconclusive call do not appear. The source made the active and inactive calls. Unless noted, the call rests on the fitted dose curve; in most records, active means well fitted curve in the direction sought with a large enough effect; inconclusive means small, poorly fitted or top-dose-only effect, or another doubt; inactive means no such curve, though single readings can be large; an effect the other way counts as inactive or inconclusive.

`CC(C)CC(C)Nc1ccc(Nc2ccccc2)cc1` (stereo unspecified): the Potency in assay [1] was 64.1 µM (active); in [2] it was 25.1 µM (active); in assay [3], 50.1 µM (active); in assay [4], 25.1 µM (active); in [8], 15.8 µM (active); in [9], 50.1 µM (active). Besides, the Potency in assay [10] was 50.1 µM (active); in [11], 31.6 µM (active); in [12], 39.8 µM (active); in assay [13], 31.6 µM (active); in [14], 50.1 µM (active); in assay [15], 39.8 µM (active). Besides, the Potency in [16] was 39.8 µM (active); in assay [17], 50.1 µM (active); in [18], 50.1 µM (active); in [19] it was 31.6 µM (active). Moreover, the outcome in assay [5] was inactive. Moreover, the Potency result in [6] and in assay [20] was “inactive” each time. Further, in [7], the caspase-3 activation is 12.2%.
On to `[CH3][Hg][Cl]`, for which the Potency in assay [1] was 1.49 µM (active); in assay [2], 15.8 µM (active); in [3] it was 5.01 µM (active); in [4], 2.51 µM (active); in assay [8], 1.58 µM (active); in assay [9], 39.8 µM (active). Moreover, the Potency was 50.1 µM (active) in assay [10]; 50.1 µM (active) in assay [11]; 5.01 µM (active) in [12]; 3.98 µM (active) in assay [14]; 3.16 µM (active) in [15]; 5.01 µM (active) in [16]. For the same compound, the Potency in assay [17] was 5.01 µM (active); in assay [18], 3.98 µM (active); in [19], 3.16 µM (active). Further, the outcome in assay [5] was inactive. Also, in assay [7], the caspase-3 activation was -9.46%.
With `O=[N+]([O-])c1ccccc1Cl`, the Potency in [1] is > 92 µM.
On to `ClC1=C(Cl)C2(Cl)C3C(Cl)C(Cl)CC3C1(Cl)C2(Cl)Cl` (stereo unspecified), for which the figures for the Potency in [1] and in [20] were 60.7 µM (active) and 50.1 µM (active), respectively. Further, the viability change, negative = cytotoxic in [4] was -97.5% (active). In assay [5], the outcome was inactive. Besides, the Potency result in [6], in assay [8], in [10], in [13], in assay [14] and in assay [15] was “inactive” throughout. For the same compound, the Potency result in assay [16], in assay [18] and in assay [19] was “inactive” throughout. The caspase-3 activation in assay [7] is 204% (active).
For the compound `Cc1ccc(O)cc1C`, in assay [1], the Potency is > 92 µM.
As to `C#CCO`, the Potency in assay [1] is > 92 µM. The Potency entry in assay [2], in [3], in assay [4], in assay [6], in assay [8] and in assay [9] was “inactive” throughout. Further, the Potency result in assay [10], in assay [11], in assay [12], in assay [13], in assay [14] and in [15] was “inactive” each time. For the same compound, the Potency entry in assay [16], in assay [17], in assay [18], in assay [19] and in [20] was “inactive” each time. In [5], the compound was classed as inactive. Besides, the caspase-3 activation in assay [7] is 1.98%.
For the compound `OC(c1ccc(Cl)cc1)(c1ccc(Cl)cc1)C(Cl)(Cl)Cl`, the Potency entry in [2], in [3], in assay [4], in assay [6], in assay [8] and in assay [9] was “inactive” throughout. Besides, the Potency entry in [10], in [11], in [12], in assay [13], in [14] and in assay [15] was “inactive” throughout. For the same compound, the Potency result in assay [16], in assay [17], in assay [18] and in assay [19] was “inactive” throughout. For the same compound, the result in assay [5] was inactive. Moreover, the Potency in assay [20] is 50.1 µM (active).
